Source: the supplement of paper PMC6555819

Legend:
Assay in all cases: PBM binding z-score (relative to random genomic background probes); higher = stronger binding; sequences stand for … in GC…GCGATTGACAGCGTAGAATGAAGG
[1] = system: FXR:RXRa (NR concentration 270 nM, RXRa partner concentration 90 nM)
How it was run: (§1)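 Ligand-free nuclear receptor dimers were applied to custom Agilent 4×180K protein-binding microarrays whose double-stranded probes carried direct-repeat seeds, single-nucleotide variants, half-site ablations and random human genomic background sequences in 34-nt variable regions. Incubation lasted 1 h. Binding z-scores were computed against the random background probes from regression-normalized fluorescence.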

[2] = system: LXRa:RXRa (NR concentration 270 nM, RXRa partner concentration 90 nM)
How it was run: as §1

[3] = system: LXRa homodimer (NR concentration 270 nM)
How it was run: as §1

[4] = system: LXRb:RXRa (NR concentration 270 nM, RXRa partner concentration 90 nM)
How it was run: as §1

[5] = system: LXRb homodimer (NR concentration 270 nM)
How it was run: as §1

[6] = system: PPARa:RXRa (NR concentration 270 nM, RXRa partner concentration 90 nM)
How it was run: as §1

[7] = system: PPARg:RXRa (NR concentration 180 nM, RXRa partner concentration 90 nM)
How it was run: as §1

[8] = system: PPARg:RXRa 270nM:90nM, anti-RXR (NR concentration 270 nM, RXRa partner concentration 90 nM)
How it was run: as §1

[9] = system: PPARg:RXRa 30nM:10nM, anti-RXR (NR concentration 30 nM, RXRa partner concentration 10 nM)
How it was run: as §1

[10] = system: PPARg:RXRa 90nM:30nM, anti-RXR (NR concentration 90 nM, RXRa partner concentration 30 nM)
How it was run: as §1

[11] = system: PPARg:RXRa DBDmut IVT, anti-RXR (DBD mutation: RXRa K156A/R161A, NR concentration 270 nM, RXRa partner concentration 90 nM)
How it was run: as §1

[12] = system: PPARg:RXRa IVT, anti-PPARg (NR concentration 270 nM, RXRa partner concentration 90 nM)
How it was run: as §1

[13] = system: PPARg DBDmut:RXRa IVT, anti-PPARg (DBD mutation: PPARg1 K132A/R137A, NR concentration 270 nM, RXRa partner concentration 90 nM)
How it was run: as §1

[14] = system: PPARg DBDmut IVT, anti-PPARg (DBD mutation: PPARg1 K132A/R137A, NR concentration 270 nM)
How it was run: as §1

[15] = system: PPARg homodimer (NR concentration 180 nM)
How it was run: as §1

[16] = system: PXR:RXRa (NR concentration 270 nM, RXRa partner concentration 90 nM)
How it was run: as §1

[17] = system: PXR homodimer (NR concentration 270 nM)
How it was run: as §1

[18] = system: RARa:RXR (NR concentration 270 nM, RXRa partner concentration 90 nM)
How it was run: as §1

[19] = system: RARa homodimer (NR concentration 270 nM)
How it was run: as §1

[20] = system: RARb:RXRa (NR concentration 270 nM, RXRa partner concentration 90 nM)
How it was run: as §1

Sequence	PBM binding z-score [1]	PBM binding z-score [2]	PBM binding z-score [3]	PBM binding z-score [4]	PBM binding z-score [5]	PBM binding z-score [6]	PBM binding z-score [7]	PBM binding z-score [8]	PBM binding z-score [9]	PBM binding z-score [10]	PBM binding z-score [11]	PBM binding z-score [12]	PBM binding z-score [13]	PBM binding z-score [14]	PBM binding z-score [15]	PBM binding z-score [16]	PBM binding z-score [17]	PBM binding z-score [18]	PBM binding z-score [19]	PBM binding z-score [20]
TCATATAGGTAAACAGGTGGAAGTCCGTAAGTTA	0.72	0.64	0.229	0.692	0.0407	1.43	1.16	2.43	4.15	3.06	4.42	3.02	0.862	0.82	1.12	0.46	0.859	0.577	0.928	0.625
CCTTACGTGTCAAGGTTATAGCACGGGTGGTACG	0.976	0.929	0.288	0.638	0.609	1.36	0.992	0.8	0.3	0.364	0.564	0.962	-0.292	0.0662	0.942	0.998	0.776	1.16	1.18	1.57
ACTCGGAGGACAAAGGTCAGAGTTACGCCAGTGA	4.06	4.17	1.93	3.55	0.422	5.03	7.06	6.77	5.57	7.32	0.7	3.34	0.234	-0.025	4.3	4.14	0.365	5.54	1.61	4.38
TCATATAGGTACAGGTGAAAGTCGAACGATATGA	0.652	0.533	-0.0804	0.777	-0.304	1.62	1.23	2.41	3.76	2.76	2.01	1.83	1.45	1.06	0.632	0.509	-0.0466	0.718	0.84	0.896
ATCGCAAGGTCGAAGGTGAGTATACCCACCCGAA	1.5	1.58	-0.525	1.16	-0.359	3.01	2.77	3.69	0.969	2.25	-0.513	1.21	0.246	-0.257	0.231	1.89	-0.311	2.65	-0.621	2.41
ACAATGAGGTTAAGATCAGGGAAACAGAATACAT	2.2	2.23	0.0608	1.85	0.674	3.04	2.06	1.68	0.802	1.24	1.93	1.78	1.53	1.8	1	1.35	0.672	1.97	1.24	1.95
AGAATGACGTTATACGTAGATCAGGGAAGAAAGT	-0.751	-0.685	-0.265	-0.753	-0.294	-0.611	0.583	-0.509	-0.197	-0.37	-1.31	-0.2	0.276	1.24	-0.321	-0.696	0.0404	-0.492	-0.733	-0.573
GGAACGAGGCCATTCGAGTTGATAGCATGGCGAT	0.572	0.106	-0.48	-0.483	-0.846	0.013	0.591	0.257	-0.557	-0.163	2.23	1.22	-0.239	-0.906	-0.779	1.73	0.561	-0.0585	-1.34	0.94
TTATATAGGTAAAAGGTGAAAGTCGGTGTGGTAA	2.14	1.87	0.372	2.02	-0.0123	6.3	10.6	9.28	9.36	10.3	7.08	6.76	2.28	1.42	2.84	1.91	0.453	3.15	1.5	1.86
ATACCAACGTGATCGTGAGGTCGTTGATACTAAC	0.885	0.498	0.494	0.84	-0.123	0.65	0.385	-0.0479	-0.202	-0.163	-0.625	0.0964	0.725	0.527	0.699	1.67	0.835	1.23	-0.137	0.259
ACAAACAGGTGATGAAGGTAACTCAGGCTATCAT	0.258	0.355	0.00497	0.22	0.327	0.415	0.866	0.462	0.363	0.0404	1.05	1.01	0.711	0.584	0.773	0.14	0.394	0.713	0.803	0.582
CCTACTAGGTCATGGTCAGCTAATCTACAGTATG	3.8	2.57	0.658	2.06	0.291	4.33	6.76	5.84	3.38	4.97	7.3	7.42	2.12	1.91	2.59	1.5	0.291	2.45	0.932	3.92
TCTTGCAGATCAAGCAGGTTAAGAAAGCCTGAGT	-0.529	0.00259	-0.304	0.157	-0.667	0.293	-0.508	0.302	1.76	1.14	0.549	-0.312	-0.516	-0.801	-0.945	0.199	-0.285	0.324	-1.11	-0.136
CGTCCAAGGTCAATGTCAGTGAAAGAGACTCGAA	6.7	4.8	0.641	3.88	1.05	5.35	4.26	4.46	1.3	2.57	2.67	3.14	-0.322	-0.37	2.27	3.36	1.18	3.8	0.639	4.85
ATCACTAGGTAACCAAGTTCAGTGAATGCCGAAC	0.163	0.618	0.625	0.415	-0.134	1.42	1.82	1.3	0.47	0.739	4.99	4.16	1.62	0.399	0.811	2.06	1.73	0.23	0.365	1.01
ATCTCTAGGTAACCCAGTTCAGTGAATGCCGAAC	0.242	0.741	0.606	0.843	0.72	1.72	1.52	1.69	0.311	1.12	4.06	4.47	1.33	1.28	1.12	1.64	1.23	0.719	0.547	0.652
CGAACTAGGTCATCCAGGACATTGAATACATTGA	4.43	2.87	1.02	2.52	0.159	5.11	7.97	6.57	4.02	5.68	8.08	8.47	4.18	1.44	2.2	2.71	3.75	2.82	1.01	3.92
CTACCAAGGTGGACAAGGTCGTTGATTACTATTC	0.175	0.496	0.259	0.805	-0.653	0.861	0.061	0.155	-0.189	-0.0308	0.0779	0.0174	-1.17	0.143	0.0242	1.28	0.687	1.16	0.219	0.561
CAAACTAGGTCAAGGACAAAGTCGGTTTGTGCCA	3.65	2.54	0.38	1.43	0.178	4.59	7.75	6.74	4.87	6.38	8.57	8.47	0.998	1.42	2.03	1.6	0.0226	1.91	-0.478	4.15
TCTTGTAGATCAAGCAGCTTAAGAAAGCCTGAGT	-0.352	-0.169	-0.373	-0.0264	-0.791	0.29	-0.61	1.03	2.17	1.5	1.1	0.213	-0.268	-0.032	0.0501	-0.0224	-0.129	-0.209	-0.515	-0.253
CCTAGTTGGTCAAAGTCACACACGCTATAGGTAC	0.342	0.505	0.567	0.625	0.603	0.517	1.35	1.68	0.915	1.46	1.7	1.52	0.647	0.822	1.59	0.0775	0.736	0.303	1.44	1.42
TAGCCTAGGTCATGCGGGCCAGTACAGTGTCGGC	4.21	2.99	0.179	1.48	-0.174	3.65	2.42	2.56	0.126	1.61	1.55	2.81	0.187	-0.334	1.24	1.55	-0.513	2.47	-0.899	3.61
ATATCAAGGTGATCGTGAGGTCGTTGATACTAAC	1.97	1.33	0.367	1.31	0.595	1.82	0.923	0.763	0.0904	0.846	1.67	2.27	1.01	1.33	0.347	3.24	1.18	2.03	0.406	1.69
ATCCCTAGGTAAAGATAGTTCAGTGAATGCAAAT	0.139	4.49	0.337	0.881	0.0793	0.459	0.486	-0.104	-0.14	-0.302	-0.0456	0.0928	0.379	0.507	0.544	1.12	0.666	0.665	1.04	0.863
CGAACGAGGGCATGAGTTGTTAGCAAATGCCGAT	0.401	0.0861	-0.503	0.156	-1.1	1.01	1.08	1.21	-0.27	0.425	3.23	2.05	-0.603	-0.6	-0.0331	0.251	-0.0972	0.245	-0.393	1.98
CTACCAAGGTGAACCAGGTCGTTGATTACTATTC	0.862	1.52	-0.0698	1.8	-0.718	2.61	1.19	1.54	0.0677	0.58	2.39	3.12	-0.252	0.258	1.51	1.93	0.659	2.14	-0.266	1.92
TTACCAAGGTGGGCTGAGGTCGTTGATCCAACTC	1.56	0.463	-0.083	0.938	-0.656	0.97	-0.473	0.212	-0.219	-0.0469	-0.241	0.386	-0.362	-0.213	-0.101	2.86	0.257	1.14	0.0238	0.446
ACTATTAGTTGACTTAGGGCAACGGATACGACGC	0.165	0.158	0.172	-0.137	0.447	-0.22	0.94	0.192	0.24	0.227	0.00929	0.309	1.35	1.09	0.328	0.113	0.452	0.313	0.0802	0.718
CGTCCAAGGTCAGACAGGTCAGTGAATGCCGAGT	5.43	4.15	1.39	3.43	0.134	4.25	2.72	3.38	0.54	1.85	2.43	2.79	-0.527	-0.665	2.82	4.38	6.4	4.28	0.847	4.93
